Measured values as given in PubChem BioAssay.
Records with an inconclusive call do not appear. Active and inactive are the calls of the source.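 The calls were made as follows, unless noted: active = growth inhibition above 25% in both replicates, a cutoff set 3 SD above the mean; inconclusive = above 25% in only one replicate; inactive = the rest.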

Experiments:
[1] = Her2 expression decrease, cell viability multiplex – SKBR3 breast tumor cells, AlphaScreen, ATP viability, primary screen (AID 461;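 active = Her2 level under about 52% in both replicate screens, with viability over 70% of control, limit read from the data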;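 as to Her2 level: lower value means less Her2 protein in the cells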;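 as to viability: percent of carrier control wells set as 100% viability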); conditions: SKBR3 Her2 protein level, 18-24 h, measured here: SKBR3 viability, ATP luminescence, at 10 µM
[2] = target: Receptor tyrosine-protein kinase erbB-2 (Homo sapiens) (UniProt P04626); assay: as above; conditions: 18-24 h, at 10 µM, stronger effect = lower value
Sequence of Receptor tyrosine-protein kinase erbB-2 (Homo sapiens) (P04626 whole entry, looked up): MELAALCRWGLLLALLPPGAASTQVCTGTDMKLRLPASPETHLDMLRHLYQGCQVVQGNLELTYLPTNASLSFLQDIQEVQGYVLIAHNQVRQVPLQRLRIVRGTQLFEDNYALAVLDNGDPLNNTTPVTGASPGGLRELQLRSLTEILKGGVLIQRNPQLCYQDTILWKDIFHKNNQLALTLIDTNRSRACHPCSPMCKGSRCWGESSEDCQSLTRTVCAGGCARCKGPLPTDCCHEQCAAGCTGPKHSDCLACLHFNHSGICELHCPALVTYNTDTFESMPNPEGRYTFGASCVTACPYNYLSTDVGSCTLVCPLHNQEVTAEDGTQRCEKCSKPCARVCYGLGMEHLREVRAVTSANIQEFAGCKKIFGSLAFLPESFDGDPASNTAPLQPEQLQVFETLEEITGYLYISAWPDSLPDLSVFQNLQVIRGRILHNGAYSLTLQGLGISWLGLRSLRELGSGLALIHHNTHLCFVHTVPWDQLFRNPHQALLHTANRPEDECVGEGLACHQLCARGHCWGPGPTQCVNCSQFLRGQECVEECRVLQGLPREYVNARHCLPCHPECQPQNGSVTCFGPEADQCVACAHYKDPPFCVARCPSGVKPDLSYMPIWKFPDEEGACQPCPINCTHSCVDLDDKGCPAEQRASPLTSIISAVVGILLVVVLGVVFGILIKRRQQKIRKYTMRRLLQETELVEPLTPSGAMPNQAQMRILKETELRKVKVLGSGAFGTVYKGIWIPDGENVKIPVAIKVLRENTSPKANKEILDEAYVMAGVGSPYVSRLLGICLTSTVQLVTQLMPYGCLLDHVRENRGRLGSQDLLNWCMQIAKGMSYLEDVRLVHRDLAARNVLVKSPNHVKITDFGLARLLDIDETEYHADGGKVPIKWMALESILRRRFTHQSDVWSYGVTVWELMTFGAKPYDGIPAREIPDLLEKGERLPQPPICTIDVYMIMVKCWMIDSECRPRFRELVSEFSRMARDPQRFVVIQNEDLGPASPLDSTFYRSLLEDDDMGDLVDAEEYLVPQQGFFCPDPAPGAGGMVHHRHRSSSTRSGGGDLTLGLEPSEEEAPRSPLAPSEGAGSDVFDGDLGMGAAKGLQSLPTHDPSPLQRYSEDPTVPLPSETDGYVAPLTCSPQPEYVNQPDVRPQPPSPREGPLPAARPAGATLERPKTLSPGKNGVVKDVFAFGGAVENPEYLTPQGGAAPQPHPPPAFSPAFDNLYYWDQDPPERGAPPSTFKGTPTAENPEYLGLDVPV

[3] = reduced viability of SK-BR-3 breast cancer cells – cell-based, 24 h, human, pilot screen (AID 572;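 active = viability at or below 10% of carrier control in both of two separate runs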;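 also: compound exposure lasted between 18 and 24 h rather than exactly 24 h; 100% = carrier-treated control wells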); conditions: SK-BR-3 viability, CellTiter-Glo luminescence, at 10 µM, stronger effect = lower value
[4] = HUVEC growth inhibition – cell-based, human, primary screen (AID 575;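 active = viability at or below 30% in both replicate assays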;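 also: 100% = median of untreated cell wells with 0.1% DMSO on each plate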); conditions: HUVEC proliferation, CellTiter-Glo luminescence, 72 h; at 10 µM; stronger effect = lower value
[5] = H69AR cell proliferation blockers – human, duplicate replicates, primary screen (AID 580;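 active = viability at or under a set limit in both replicates, limit being median viability minus 3 SD, cut at about 48% in these data, passing the limit was not always enough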;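 also: 100% = mean luminescence of untreated wells and 0% = no signal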); conditions: H69AR lung tumor cells viability, ATP luminescence, 72 h; at 10 µM; stronger effect = lower value
[6] = MRP1 drug-resistance reversers in H69AR cells – cell-based, doxorubicin co-treatment, pilot screen (AID 601;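 active = viability loss from added drug above about 55%, and viability with drug at most 40%, in both replicates, limit read from the data, passing the limit was not always enough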); conditions: CellTiter-Glo, 72 h, at 10 µM; for differential viability (reversal): stronger effect = higher value
[7] = yeast transport mutant growth inhibition pilot in 384-well plates, post-Golgi transport modulator project (AID 636; in the data active = inhibition above about 31%); conditions: absorbance 615 nm, about 18 h, stronger effect = higher value
[8] = growth suppression of yeast trafficking mutant, preliminary HTS, modulators of trafficking downstream of Golgi apparatus project, 1536-format plate, OD 615 nm (AID 637; in the data active = inhibition above about 30%); conditions: yeast transport mutant growth, absorbance 615 nm, 18 h; stronger effect = higher value
[9] = S. cerevisiae growth inhibition in permissive medium (OD615), pilot counter-assay for S. cerevisiae lifespan shortening project, permissive growth control (AID 705); conditions: OD615, 24 h, at 10 µM, stronger effect = higher value
[10] = S. cerevisiae growth inhibition in restrictive medium, OD615, pilot screen, restrictive growth control, yeast lifespan reduction project (AID 706;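 active = growth inhibition above a set limit, 3 SD over mean compound inhibition, in both replicates, cut at about 43% in these data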;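 also: modified DeaD lifespan yeast strain shifted to restrictive glucose medium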); conditions: OD615, 48 h, at 10 µM, stronger effect = higher value
[11] = doxorubicin toxicity protection in MRP-1 cells – H69AR cells, CellTiter-Glo, duplicate, MRP-1 activator project, pilot screen (AID 807;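 active = viability increase at or above a cutoff of the median across tested compounds plus 3 SD, cut at about 8.5% in these data, passing the limit was not always enough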;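 also: compound pretreatment 18-22 h then 72 h combined with doxorubicin; 0% = doxorubicin alone and 100% = vehicle without doxorubicin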); conditions: H69AR viability with doxorubicin, CellTiter-Glo luminescence; at 10 µM; stronger effect = higher value
[12] = viability of HCT116 without oncogenic beta-catenin – human colon tumor cells, pilot screen (AID 823;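 active = cell viability at or below a set limit in both duplicate runs, the limit being the all-compound median minus 4 SD, cut at about 23% in these data, passing the limit was not always enough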;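 also: 0% = wells killed by 20 µM Hyamine and 100% = untreated DMSO cell wells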); conditions: HCT116 beta-catenin knockout viability, CellTiter-Glo, 60 h; at 10 µM; stronger effect = lower value
[13] = viability of PTEN-null HCT116 cells – cell-based, HCT116 clonal line, CellTiter-Glo, pilot screen (AID 824;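 active = viability at or below 27.92% in each of two runs, the all-compound median minus 4 SD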;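 also: 0% = 20 µM Hyamine control and 100% = vehicle cell control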); conditions: HCT116 PTEN-deleted viability, 60 h, at 10 µM, stronger effect = lower value
[14] = RAM pathway blockade in budding yeast – dse1pr::URA3 reporter, 5-FOA selection, pilot screen (AID 869;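 active = inhibition over a set limit, the all-compound mean plus 3 SD, in both replicate runs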;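 also: 0% = DMSO wells with no growth and 100% = 10 µM 1-NA-PP1 with full growth; RAM network block rescues cells from 5-FOA so hits raise OD615 growth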); conditions: S. cerevisiae dse1pr::URA3 5-FOA growth, OD615, 2 d; at 10 µM; stronger effect = higher value; strain carries analog-sensitive mutant Cbk1 kinase
[15] = RAM signaling pathway blockade in yeast – S. cerevisiae, Pdr1DBD-CYC8 efflux-inhibited sensitized strain, primary screen (AID 1298;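 active = RAM network inhibition above 8.4% in each of two replicates, 3 SD over the compound average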;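 also: 0% = DMSO untreated cells without growth and 100% = 10 µM 1-NA-PP1 full growth; higher means more yeast growth rescued from 5-FOA killing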); conditions: S. cerevisiae cbk1-as DSE1-URA3 strain, 5-FOA growth OD615, 2 d; at 50 µM; stronger effect = higher value
[16] = H69AR cells + 2 uM doxorubicin, measured here: viability with 2 uM doxorubicin, stronger effect = lower value
[17] = H69AR cells, compound alone cytotoxicity

For `COc1ccccc1N(CC(=O)Nc1cccnc1)S(C)(=O)=O`, the viability [1] was 94.5%, the Her2 level [2] was 108% (inactive) and the viability [3] was 94.5% (inactive). The viability [4] was 89.8% (inactive), the viability [5] was 89.3% (inactive) and the differential viability (reversal) ([6]; H69AR cells + 2 uM doxorubicin) was 1.5% (inactive). The viability [6, 16] was 87.8%, the viability [6, 17] was 89.3% and the inhibition [7] was 0.81% (inactive). The inhibition [8] was -3.28% (inactive), the growth inhibition [9] was -5.2% (inactive) and the growth inhibition [10] was 13.5% (inactive). For the same compound, the viability increase [11] was -1.31% (inactive), the viability [12] was 103% (inactive) and the viability [13] was 97.2% (inactive). For the same compound, the inhibition [14] was 2.62% (inactive) and the RAM network inhibition [15] was 3.47% (inactive).
In the case of `O=C(Nc1ccc2snnc2c1)N1CCN(c2ccccc2)CC1`, the viability [1] is reported as 81.5%, the Her2 level [2] is reported as 86% (inactive) and the viability [3] is reported as 81.5% (inactive). For the same compound, the viability [4] was 75.4% (inactive), the viability [5] was 85.3% (inactive) and the differential viability (reversal) ([6]; H69AR cells + 2 uM doxorubicin) was -7.63% (inactive). For the same compound, the viability [6, 16] was 92.9%, the viability [6, 17] was 85.3% and the inhibition [7] was -0.38% (inactive). The inhibition [8] was -2.33% (inactive), the growth inhibition [9] was -13.7% (inactive) and the growth inhibition [10] was -17.1% (inactive). For the same compound, the viability increase [11] was -2.11% (inactive), the viability [12] was 85.2% (inactive) and the viability [13] was 79.4% (inactive). The inhibition [14] was 1.3% (inactive) and the RAM network inhibition [15] was 5.24% (inactive).
In the case of `CCOC(=O)N1CCN(C(=O)CSc2nnc(COc3ccccc3)o2)CC1`, the viability [1] is reported as 92.5%, the Her2 level [2] is reported as 89.5% (inactive) and the viability [3] is reported as 92.5% (inactive). The viability [4] was 95.2% (inactive), the viability [5] was 97.2% (inactive) and the differential viability (reversal) ([6]; H69AR cells + 2 uM doxorubicin) was 9.01% (inactive). For the same compound, the viability [6, 16] was 88.2%, the viability [6, 17] was 97.2% and the inhibition [7] was 2.67% (inactive). The inhibition [8] was -7.21% (inactive), the growth inhibition [9] was -8.08% (inactive) and the growth inhibition [10] was 1.67% (inactive). The viability increase [11] was 1.41% (inactive), the viability [12] was 99.4% (inactive) and the viability [13] was 100% (inactive). For the same compound, the inhibition [14] was -0.34% (inactive) and the RAM network inhibition [15] was 7.1% (inactive).
With `O=C(Cn1ncc2c(=O)oc3ccccc3c21)NCCCN1CCCC1=O` the viability [1] was 86.5%, the Her2 level [2] was 106% (inactive) and the viability [3] was 86.5% (inactive). For the same compound, the viability [4] was 93.1% (inactive), the viability [5] was 101% (inactive) and the differential viability (reversal) ([6]; H69AR cells + 2 uM doxorubicin) was 16.6% (inactive). For the same compound, the viability [6, 16] was 84.4%, the viability [6, 17] was 101% and the inhibition [7] was 1.79% (inactive). The inhibition [8] was -3% (inactive), the growth inhibition [9] was 1.48% (inactive) and the growth inhibition [10] was -6.73% (inactive). The viability increase [11] was -0.08% (inactive), the viability [12] was 101% (inactive) and the viability [13] was 113% (inactive). For the same compound, the inhibition [14] was 1.86% (inactive) and the RAM network inhibition [15] was 3.58% (inactive).
